Measurements taken from PubChem BioAssay AID504332 (National Center for Advancing Translational Sciences (NCATS), 2011).
Out of some 350,000 compounds screened, about 31,000 (8.9%) were called active. A call without a number means that no potency is given here. About 15% were inconclusive and are not listed. The sample holds actives, similar compounds and a random draw of the others, so the mix is not that of the screen. Unmarked numbers belong to inactive results. Calls come from the whole dose curve; as a rule, active = well fitted inhibition curve with a large enough effect; inconclusive = small, poorly fitted or top-dose-only effect; inactive = no such curve, though single readings can be large or run the other way.
Note: nearly all actives have a fitted effect of over 75% in size.
Potency is the fitted concentration of half-maximal effect.

Each compound was assayed against Histone-lysine N-methyltransferase EHMT2 (Homo sapiens) (UniProt Q96KQ7) (assay: qHTS Assay for Inhibitors of Histone Lysine Methyltransferase G9a). Settings: G9a H3K9 monomethylation, AlphaScreen, 2 h; series mostly up to 59 µM.
Chain of Histone-lysine N-methyltransferase EHMT2 (Homo sapiens) (Q96KQ7 913-1193 limits assumed): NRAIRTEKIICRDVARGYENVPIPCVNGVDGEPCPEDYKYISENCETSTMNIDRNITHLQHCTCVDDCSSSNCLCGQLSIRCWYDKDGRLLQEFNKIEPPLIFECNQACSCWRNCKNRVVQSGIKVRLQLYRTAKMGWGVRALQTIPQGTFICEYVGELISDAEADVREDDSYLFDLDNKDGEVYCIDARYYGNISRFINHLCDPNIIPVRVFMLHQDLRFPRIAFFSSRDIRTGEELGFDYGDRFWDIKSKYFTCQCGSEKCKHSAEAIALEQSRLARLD
Procedure, shortened: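 AlphaScreen detection with an anti-monomethyl H3K9 antibody quantified product after a 2 h room-temperature reaction containing 500 nM biotinylated H3K9 peptide, 20 µM SAM and 20 nM enzyme, which had been preincubated 15 min with compound.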
In the case of `CN(C1CCS(=O)(=O)C1)S(=O)(=O)c1ccc2ccccc2c1` (configuration not stated), the Potency is reported as “inactive”. In the case of `CCn1cc(C(=O)Nc2cc(C)ccc2C)c(=O)c2ccc(C)nc21`, the Potency is reported as “inactive”. For `COc1cc2c(C(=O)N(C)c3cc(Cl)ccc3OC)cn(C)c(=O)c2cc1OC`, the Potency was “inactive”. For `COc1ccc(NS(=O)(=O)c2ccc(C)c(C(=O)NNC(=O)c3csc(N4CCOCC4)n3)c2)cc1`, the Potency was “inactive”. For `CCOc1ccc2nc(NCCNS(=O)(=O)c3ccccc3)c(C#N)cc2c1`, the Potency was 50.1 µM (active). For `OCCN1CCN(C(=S)c2ccc(-c3ccccc3)cc2)CC1`, the Potency was 22.4 µM (active). In the case of `O=C(c1ccc(OC2CCN(C/C=C/c3ccc(F)cc3)CC2)cc1)N1CCCCC1`, the Potency is reported as “inactive”. Compound `N=c1c2c3c(sc2ncn1N)CCCC3` has an activity, negative = inhibition of -1.8% [at 102 µM]. `COc1ccc(C(=O)Nc2ccccc2C(=O)N/N=C/c2ccc(O)c(OC)c2)cc1` was tested, and the activity, negative = inhibition was -4.54% [at 2.33 µM]. For `COC(=O)C(=Nc1ccccc1)/C(C(=O)C(=O)N(C)c1ccccc1)=C(\O)c1ccc(Cl)cc1`, the Potency was 20 µM (active). `Cc1cc(NC(=O)CSC2=NS(=O)(=O)c3cc(Cl)ccc3N2)no1` was tested, and the Potency was “inactive”. In the case of `CCC(=O)c1ccc(OCC(=O)N(CC)CC2COc3ccccc3O2)cc1` (configuration not stated), the Potency is reported as “inactive”. With `COc1ccc(C(=O)Oc2ccc(-c3nnco3)cc2)cc1S(=O)(=O)N1CCOCC1` the Potency was 50.1 µM (active). In the case of `O=C(/C=C/c1ccc(Cl)cc1Cl)NCc1ccco1`, the activity, negative = inhibition is reported as 2.18% [at 0.501 µM]. For `O=C(NC1CCCC1)c1cc(-c2ccccc2)on1`, the Potency was “inactive”. For `Cc1ccc(OCC(=O)Nc2nnc(-c3ccco3)s2)cc1`, the Potency was “inactive”. With `O=c1[nH]c(=O)n(Cc2ccco2)c2c1C(C(F)(F)F)(C(F)(F)F)N=C(c1ccco1)N2` the Potency was 50.1 µM (active). `O=C(CCC1CCCC1)N=C1SC2CS(=O)(=O)CC2N1Cc1ccccc1` (configuration not stated) was tested, and the Potency was “inactive”. For `CC(Sc1nn(-c2ccc(Cl)cc2)c(=S)s1)C(=O)NCC1CCCO1` (configuration not stated), the Potency was “inactive”. For `COc1ccc(NS(=O)(=O)c2ccc(F)cc2F)cn1`, the Potency was “inactive”. With `COC(=O)c1c(-c2ccc(C)cc2)csc1N` the Potency was 31.6 µM (active). For `Cc1ccc(C)c(NC(=O)CSC2=Nc3ccccc3N=C(c3ccc(F)cc3)C2)c1`, the Potency was “inactive”. `COc1ccc(Nc2ccc([N+](=O)[O-])cn2)cn1` was tested, and the Potency was “inactive”. For `COc1cccc(NC(=O)CC2C(=O)NCCN2C(=S)Nc2ccc(F)cc2)c1` (configuration not stated), the Potency was “inactive”. With `CN(C)S(=O)(=O)c1cccc(NC(=O)COC(=O)/C=C/c2cccs2)c1` the activity, negative = inhibition was 6.05% [at 102 µM]. `CCC(C)N(C(=O)CSc1ncnc2c1cnn2-c1ccccc1)C1CCS(=O)(=O)C1` (configuration not stated) was tested, and the activity, negative = inhibition was 17.2% [at 2.33 µM]. For `N#Cc1ccc(-c2cccs2)nc1SCc1ccc(Br)cc1`, the Potency was “inactive”. In the case of `CC(=O)N1CCc2cc(S(=O)(=O)NC3CCCCC3)ccc21`, the Potency is reported as “inactive”. In the case of `O=C(CCc1ccccc1)NNc1ccc(F)cc1`, the Potency is reported as 31.6 µM (active). For `CCOC(=O)c1sc(NC(=O)CSc2n[nH]c(CC)n2)nc1C`, the Potency was “inactive”. `CCOc1cccc(CNC(=O)c2ccc(N3CCCC3)c(NC(=O)Nc3ccccc3CC)c2)c1` was tested, and the Potency was “inactive”. With `O=C(NCCCN1CCCC1=O)c1cccc(S(=O)(=O)NCc2ccccc2)c1` the activity, negative = inhibition was -27% [at 102 µM]. For `Cc1cc(/C=C2\SC(=Nc3ccc(N4CCOCC4)cc3)N(C)C2=O)c(C)n1-c1cccnc1`, the Potency was 70.8 µM (active). For `O=C1C=C(c2ccc(Cl)cc2)C(=O)N1Nc1ccccc1`, the Potency was 7.94 µM (active). For `Cc1onc(-c2ccccc2Cl)c1C(=O)OCc1nnc(-c2ccccc2)o1`, the Potency was “inactive”. With `COc1cccc(NC(=O)CN(C)C(=O)/C=C/c2cn(-c3ccccc3)nc2-c2cccs2)c1` the Potency was “inactive”. In the case of `CC(=O)Nc1ccc(S(=O)(=O)N2CCN(CCCOc3cc(C)ccc3C)CC2)cc1`, the activity, negative = inhibition is reported as -3.97% [at 12.7 µM]. `NC(=O)C[C@@H]1NC(=O)CNC(=O)c2cc([N+](=O)[O-])cc(I)c2NCCC(C(N)=O)NC1=O` (some centres not stated) was tested, and the Potency was 11.2 µM (active). With `CCOC(=O)C(=O)Nc1nc(-c2ccccc2)c(CC)s1` the activity, negative = inhibition was 8.29% [at 102 µM]. In the case of `O=C1OC(C(=O)Nc2cccc(Br)c2)Cc2ccccc21` (configuration not stated), the Potency is reported as “inactive”. In the case of `CC(C)N(C(=O)Cn1c(SCC(=O)N2CCN(c3ccccc3)CC2)nc2ccccc21)C(C)C`, the Potency is reported as “inactive”. With `Cc1[nH][nH]c(=O)c1N=Nc1ccccc1` the Potency was 50.1 µM (active). For `CCC(CC)c1nnc(NC(=O)C2=COCCO2)s1`, the Potency was 39.8 µM (active). For `Cc1c(-c2cccc(Cl)c2)nc2ccccc2c1C(=O)OCC(=O)N(C)C1CCS(=O)(=O)C1` (configuration not stated), the Potency was “inactive”. For `CC1=C(C(=O)OCc2ccccc2)C(c2ccco2)n2ncnc2N1` (configuration not stated), the Potency was “inactive”. In the case of `COc1cc(OC)cc(-c2nc3nc(C)c(CCC(=O)Nc4ccc(C)cc4)c(C)n3n2)c1`, the Potency is reported as “inactive”. With `CCCn1c2ccccc2c2cnn(CC(=O)NCCCOC(C)C)c(=O)c21` the Potency was “inactive”. In the case of `COc1cc(Br)cc2cc(S(=O)(=O)c3ccccc3)c(=O)oc12`, the Potency is reported as “inactive”. For `Cc1ccc(-c2nn(-c3ccccc3)cc2C(=O)NCCCN2CCCC2=O)cc1`, the Potency was “inactive”. In the case of `CCOC(=O)c1c(NC(=O)C2CCN(S(=O)(=O)c3ccc(Cl)cc3)CC2)sc2c1CCCC2`, the Potency is reported as “inactive”. For `COc1ccc(Cl)cc1NC(=O)CN(C)C(=O)c1cc(-c2cccs2)nn1-c1ccccc1`, the activity, negative = inhibition was 8.22% [at 0.501 µM]. In the case of `Cc1nn(CC(=O)NCCc2ccccc2)c(=O)c2c1sc1ccccc12`, the Potency is reported as “inactive”. In the case of `COc1ccc(C)cc1NC(=O)CCc1c(C)nn(-c2ccc(N3CCOCC3)nn2)c1C`, the Potency is reported as “inactive”. With `Cc1cccc(N2CCN(C(C)C(=O)N3CCc4ccccc43)CC2)c1C` (configuration not stated) the Potency was “inactive”. In the case of `Cc1nnc(NC(=O)C(c2ccccc2)c2ccccc2)s1`, the Potency is reported as “inactive”. In the case of `COc1cc(NC(=S)NCc2ccco2)c(OC)cc1Cl`, the Potency is reported as 50.1 µM (active). In the case of `CCOc1ccc(CNC(=O)c2ccc3nc(CC)c(CC)nc3c2)cc1OC`, the Potency is reported as “inactive”. `Cc1nc([N+](=O)[O-])cn1CC(=O)Nc1ccc2c(c1)OCO2` was tested, and the Potency was “inactive”. For `O=Cc1cn(Cc2ccccc2)nc1-c1cccnc1`, the Potency was “inactive”. `CCS(=O)(=O)c1ncc(N(Cc2ccc(F)cc2)Cc2ccco2)c(C(=O)Nc2cc(C)ccc2C)n1` was tested, and the Potency was “inactive”. For `Cc1ccc(Cl)cc1N(C)C(=O)C1CCCN(c2ncnc3onc(-c4ccc(F)cc4)c23)C1` (configuration not stated), the Potency was “inactive”. For `CC1(C(=O)NNC(=S)NCC2CCCO2)CC1(Cl)Cl` (configuration not stated), the Potency was “inactive”.
